Shown are actives, neighbours in structure and some others; about 4.6% of the full set was active somewhere.
VACV Venus inh = inhibitors of vaccinia virus (Venus reporter); Vaccinia virus Venus reporter expression, fluorescence; Potency, µM (top dose mostly 36.5 µM), for inactives: at the highest dose activity change, negative = inhibition, most hits filed as inhibitors; 0.46% of 330,000 active; calls by dose curve; tested in A549 cells; note: nearly all actives have a fitted effect of over 30% in size
Vaccinia mCherry = inhibitors of vaccinia virus infection (mCherry reporter signal) | Vaccinia virus mCherry reporter infection, fluorescence | Potency, µM (doses to about 36.5 µM), inactives show at the highest dose activity change, negative = inhibition, usual class: inhibitors | 0.63% of 310,000 active | AID 720579; calls by dose curve; tested in A549 cells; note: nearly all actives have a fitted effect of over 35% in size
Marburg entry inh = Marburg virus entry inhibition; Marburg virus pseudotyped entry inhibition, cell reporter; Potency, µM (highest dose often 37.8 µM), for inactives: at the highest dose activity change, negative = inhibition, usual class: inhibitors; 1.8% of 300,000 active; AID 540276; calls by dose curve; tested in HEK293 cells
LASV entry inh = Lassa virus entry inhibition. 1.2% of 300,000 active. Lassa virus pseudotype entry inhibition, cell reporter. AID 540256. Potency, µM (series often up to 37.9 µM), without a hit: top-dose activity change, negative = inhibition, actives largely listed as inhibitors; calls by dose curve; tested in HEK293 cells; note: nearly all actives have a fitted effect of over 50% in size
HCV inh = HCV inhibition. Huh7.5.1 HCVcc-Cre infection, luciferase reporter, 44 h. Potency, µM (highest dose often 41.8 µM), without a hit: top-dose activity change, negative = inhibition, actives largely listed as inhibitors. 3.4% of 340,000 active. AID 651820; active = well fitted inhibition curve with a large enough effect; inconclusive = small, poorly fitted or top-dose-only effect, or another doubt; inactive = no such curve, though single readings can be large or run the other way
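Cells (1,000/well) were plated 4 h before compound, then infected with HCVcc-Cre virus (~0.5 moi). After 44 h further culture, infection was read as luciferase luminescence following a 15 min substrate incubation at room temperature.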
Active calls of the source: *; i = inactive; ? = inconclusive; nt = no result shown; ! = a repeat was not active; [ ] = dose if it differs, or a comment. % is set by controls: 0 for no effect and ±100 for the full control effect; potency is the fitted concentration of half-maximal effect.

SMILES	VACV Venus inh	Vaccinia mCherry	Marburg entry inh	LASV entry inh	HCV inh
O=C1/C(=C/c2ccncc2)SC(=S)N1Cc1ccccc1	-7%	-12%	11µM*	-26%	7%
c1cc2c3c(cccc3c1)NC1(CCCCCC1)N2	-7%	-12%	?	10%	2%
CCN(CC)CCNC(=O)c1ccc2c(=O)n(C3CCCC3)c(=S)[nH]c2c1	nt	nt	8.2µM*	?	?
COCCCNC(=S)N1CCN(C(c2ccccc2)c2ccccc2)CC1	-18%	-3%	?	-4%	nt
O=C(c1ccc(Cl)cc1)N1CCc2c([nH]c3ccccc23)C1C(F)(F)F (stereo not drawn)	-27%	i	11µM*	?	?
CC(/C=N/Nc1nc2ccccc2[nH]1)=C\c1ccccc1	nt	nt	7.3µM*	?	?
Cc1cc2c(cc(C(=O)OCC(=O)NCc3cccs3)n2C(C)C)o1	-24%	-22%	?	9.2µM*	?
Cc1c(C(=O)NCC2(N3CCOCC3)CCCCC2)cnn1-c1nccc(-c2ccccc2F)n1	-3%	-19%	nt	nt	nt
COc1ccc(NS(=O)(=O)c2ccc(NC(=O)C3CC3)cc2)cc1	-12%	i	-26%	?	10µM*
Cc1sc2ncnc(N3CCN(CCOc4ccc(Cl)cc4)CC3)c2c1C	nt	nt	?	?	10µM*
CN=c1scc(-c2ccc([N+](=O)[O-])cc2)n1/N=C/c1ccco1	-10%	-5%	4%[46.1 µM]	-3%	12%
CCN(CC)CCCNC1=C(Cl)C(=O)c2ccccc2C1=O	?	?	?	?	3.2µM*
CCN(CC(=O)Nc1ccc(NC(C)=O)cc1)C(=O)c1cc(-c2ccccc2)nn1-c1ccccc1	-20%	-1%	-9%	-26%	-25%
O=C(NCCN1CCC(n2c(=O)[nH]c3ccccc32)CC1)c1ccccc1	-10%	-2%	nt	nt	nt
CCOc1ccc(-c2cc3cc(OC)c(OC)cc3c(C)n2)cc1	-1%	5%	1%[46.1 µM]	-22%	?
NC(Cc1ccc(C(F)(F)F)cc1)c1csc(NC(=O)Nc2ccccc2)n1 (stereo not drawn)	10µM*	?	nt	nt	nt
Cc1cc(SCC(=O)N/N=C/c2ccc(O)cc2O)nc2ccccc12	?	1.1µM*	?	?	?
NC(=O)c1c(NC(=O)c2ccc(F)cc2)sc2c1CCC2	-20%	-4%	?	-8%[46.1 µM]	?
C=CCc1cccc(/C=N/NC(=O)CNc2cccc3ccccc23)c1O	-27%	?	-2%	?	?
Cc1ccc2cccc(NC(=S)NC(=O)c3c(Br)cnn3C)c2n1	nt	nt	-10%	-1%	-13%
C=CC[C@H]1CC(C)=C[C@H](CC=C)N1C(=O)c1cc(COc2ccccc2SC)on1	-3%	-10%	-46%	?	13µM*
C[C@H](N)Cc1c[nH]c2ccc(O)cc12	nt	nt	-11%	nt	nt
O=S(=O)(Nc1cccc2cccnc12)c1ccc(S(=O)(=O)N2CCCC2)cc1	-10%	-4%	?	8.2µM*	2.8µM*
CCc1nc(Nc2ccccc2)c2oc3ccccc3c2n1	nt	nt	-21%	-1%	?
COCc1nc(-c2cc(Br)ccc2OC)no1	-3%	nt	-7%[46.1 µM]	1%	13µM*
SMILES	VACV Venus inh	Vaccinia mCherry	Marburg entry inh	LASV entry inh	HCV inh
Cc1cc(OCCCSc2nc(-c3ccc(C(C)(C)C)cc3)nc3cc(=O)[nH]n23)ccc1Cl	-14%[7.34 µM]	-5%[7.34 µM]	nt	-8%[46.1 µM]	nt
NC(N)=NC(=O)c1nc(Cl)c(N)nc1N	-24%	?	-16%	5%	?
CCc1ccc(NC(=O)CSc2ncc(S(=O)(=O)c3cc(C)ccc3C)c(=O)[nH]2)cc1	-3%	8%	-18%[46.1 µM]	nt	nt
O=C(CSc1ccc(S(=O)(=O)N2CCOCC2)cn1)Nc1ccc(F)c(F)c1	nt	nt	nt	nt	6.3µM*
COc1ccc(NC(=O)c2cnc(SC)n2-c2ccc(F)cc2)c(OC)c1	-7%	i	13µM*	?	?
Fc1ccc(NC(=S)NNc2ncc(C(F)(F)F)cc2Cl)c(F)c1	-43%	-47%	?	?	22µM*
CCS(=O)(=O)c1ccc(O)c(NC(=O)c2cc(OC)c(OC)c(OC)c2)c1	-12%	i	11%	-2%	4%
C[C@H](N)Cc1c[nH]c2ccc(OCc3cccs3)cc12	nt	nt	21µM*	nt	nt
COc1ccc(-c2noc(-c3ccc(NC4CCCC4)c([N+](=O)[O-])c3)n2)cc1OC	5%	1%	18%[46.1 µM]	24%[46.1 µM]	nt
C[C@]12N[C@H](Cc3ccccc31)c1ccccc12	-9%	-17%	14µM*!	7%	25%
COc1ccc(OC[C@@H]2CC3[C@@H](c4ccc(Br)cc4)[C@H](C)CC[C@H]3C(=O)O2)cc1 (stereo partly drawn)	nt	nt	-5%[14.2 µM]	nt	nt
CCOC(=O)c1c(C)nc2sc(C(=O)Nc3ccc(C(C)=O)cc3)c(N)c2c1-c1ccc(OC)cc1	?	nt	2.8µM*	?	?
COc1ccccc1C(=O)N1CCC(c2noc(-c3ccc(S(=O)(=O)N4CCCC4)cc3)n2)CC1	-25%	-30%	-13%[46.1 µM]	-14%[46.1 µM]	nt
COc1ccccc1NC(=O)COc1ccc(CO)cc1Cl	-2%	nt	29%	11%	10µM*
CN(c1ccccc1)c1ccc(/C=N/NC(=O)CC#N)cc1	-6%	-3%	13µM*	15µM*	?
C/C(=N\NC(=S)Nc1ccc(F)cc1)c1ccc2c(c1)OCCO2	?	-24%	1µM*	?	?
Cc1ccc(C(=O)N/N=C\c2ccc[nH]2)cn1	9%	-9%	-24%	0%	8.9µM*
COc1ccc(O)c(CN2CCCN(c3nc(C)c4cc(C)c(C)cc4n3)CC2)c1	-8%	-1%	nt	nt	nt
O=S1(=O)N[C@H](c2ccccc2)COc2cc(Br)ccc21	nt	nt	nt	-3%[46.1 µM]	nt
CCC(=O)N1CCc2cc(Br)cc(S(=O)(=O)NCCCN(C)Cc3ccccc3)c21	-11%	i	?	18%	23%
O=C(Nc1ccncc1)Nc1cccc(C(F)(F)F)c1	nt	nt	nt	nt	-25%
COCCNC(=O)N1[C@H]2CC[C@@H]1C(C(=O)OC)=C(c1ccc(-c3ccccc3)c(F)c1)C2	?	?	nt	nt	3.2µM*
CN(C)c1ccc(C(C[N+](=O)[O-])c2c(N)n(C)c(=O)n(C)c2=O)c(F)c1C#N (stereo not drawn)	nt	nt	nt	nt	-8%
O=C(NCCCN1CCN(c2ccccc2F)CC1)c1ccc2nc(Cc3ccccc3)oc2c1	-29%	-25%	nt	-20%[46.1 µM]	nt
O=S(=O)(Nc1cccc2cccnc12)c1ccccc1	13µM*	10µM*	?	?	?
CCOc1ccccc1NC(=O)COn1nnc2ccccc21	-12%	nt	?	1%	13µM*
Cc1cc(NC(=O)COC(=O)c2c(C)nn(-c3ccccc3)c2C)no1	nt	nt	?	18µM*	-29%
COC(=O)C1(Cc2cc(-c3ccc([N+](=O)[O-])cc3)no2)CCN(C(=O)OC(C)(C)C)CC1	-16%	i	nt	nt	?
CCOc1ccc(NC(=O)Cn2cc(C(=O)c3ccc(CC)cc3)c(=O)c3cc(C)ccc32)cc1	-25%	-7%	4%[46.1 µM]	13%[46.1 µM]	nt

Compound activity: PubChem BioAssay, National Center for Advancing Translational Sciences (NCATS)
